# PubChem BioAssay (EPA / NIEHS)
# Several values for one entry are separate records, joined by “and”; a condition that tells them apart may be missing. Equal entries are not always repeated. Records with an inconclusive call do not appear. Where a structure was tested more than once in an assay, its records may differ in their call. Activity calls are given as the source filed them. How the source made its calls, unless noted: active means hit-call score of the fitted dose curve at least 0.9, where 1 is the maximum; inconclusive means response in the unintended direction; inactive means score below 0.9.
# Key:
# [1] = target: Bile acid receptor (Homo sapiens) (UniProt Q96RI1); test: OT_FXR_FXRSRC1_0480: Odyssey Thera (OT) 8-hour HEK293T Protein-Complementation Assay for Farnesoid X receptor/SRC-1 Co-activator (AID 2283383)
# Summary of the method: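 Binding of FXR to coactivator SRC-1 was read as fluorescence from a reconstituted split reporter in HEK293T cells, 8 h after chemical addition. Only increases in signal versus DMSO were fit.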
# [2] = target: Peroxisome proliferator-activated receptor gamma (Homo sapiens) (UniProt P37231); test: OT_PPARg_PPARgSRC1_0480: Odyssey Thera (OT) 8-hour Protein-Complementation Assay for Peroxisome Proliferator-activated Receptor Gamma / SRC-1 Co-activator (AID 2283387);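 further: nuclear to cytoplasmic split Venus YFP fluorescence ratio reporting PPARg SRC-1 interaction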
# Summary of the method: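 Protein-fragment complementation of split Venus YFP reports PPARg/SRC-1 interaction in HEK293T (transfected 48 h before treatment), exposed 8 h. Readout: N/C fluorescence ratio at 488 nm from imaging, Draq5 for segmentation, positive fit relative to DMSO.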
# [3] = target: Retinoic acid receptor RXR-alpha (Homo sapiens) (UniProt P19793); test: OT_NURR1_NURR1RXRa_0480: Odyssey Thera (OT) 8-hour HEK293T Protein Complementation Assay for Nurr1/retinoid X receptor (RXR) (AID 2283385)
# Summary of the method: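 Interaction of Nurr1 with RXRα read as reconstituted reporter fluorescence in a HEK293T fragment-complementation system, 8 h post-treatment; increase over DMSO baseline analysed.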
# [4] = target: Retinoic acid receptor RXR-alpha (Homo sapiens) (UniProt P19793); test: OT_NURR1_NURR1RXRa_1440: Odyssey Thera (OT) 24-hour HEK293T Protein Complementation Assay for Nurr1/retinoid X receptor (RXR) (AID 2283386)
# Summary of the method: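 Gain in fluorescence, fitted relative to DMSO, reflects Nurr1–RXRα association in HEK293T cells after 24 h dosing. Bait and prey are each linked to a reporter-protein fragment that reassembles on interaction.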
# [5] = target: Bile acid receptor (Homo sapiens) (UniProt Q96RI1); test: OT_FXR_FXRSRC1_1440: Odyssey Thera (OT) 24-hour HEK293T Protein-Complementation Assay for Farnesoid X receptor/SRC-1 Co-activator (AID 2283384)
# Summary of the method: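 Protein-fragment complementation: FXR and SRC-1 fused to reporter fragments that reassemble on interaction, read by fluorescence intensity. Human HEK293T cells measured 24 h post-dose; positive-direction fit versus DMSO.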
# [6] = CEETOX_H295R_CORTIC: CeeTox H295R High-throughput Steroidogenesis Assay for Corticosterone (CORTIC) (AID 2283437; active means hit-call score of the fitted dose curve at least 0.9, where 1 is the maximum; inactive means score below 0.9); settings: actives raise or lower the signal
# Summary of the method: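 Medium corticosterone was quantified by tandem mass spectrometry following 48 hours of chemical exposure (0.1% DMSO) in human H295R cells previously stimulated 48 hours with 10 uM forskolin. Viability checked by MTT; chemicals diluted and retested when viability fell below 70%.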
# [7] = CEETOX_H295R_11DCORT: CeeTox H295R High-throughput Steroidogenesis Assay for 11-Deoxycortisol (11DCORT) (AID 2283432; active means hit-call score of the fitted dose curve at least 0.9, where 1 is the maximum; inactive means score below 0.9;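 further: 11-deoxycortisol secreted into the medium measured by LC-MS/MS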); settings: actives raise or lower the signal
# Summary of the method: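 Human adrenal H295R cells were prestimulated with 10 uM forskolin for 48 h, then exposed to test chemical (0.1% DMSO final) for 48 h. Medium 11-deoxycortisol was quantified by MTBE extraction and HPLC-MS/MS; bidirectional fitting relative to DMSO.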
# [8] = CEETOX_H295R_OHPREG: CeeTox H295R High-throughput Steroidogenesis Assay for OH-Pregnenolone (OHPREG) (AID 2283434; active means hit-call score of the fitted dose curve at least 0.9, where 1 is the maximum; inactive means score below 0.9); settings: actives raise or lower the signal
# Summary of the method: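 Secreted 17alpha-hydroxypregnenolone measured by HPLC-MS/MS after liquid-liquid extraction. Human adrenal H295R cells received 48 h forskolin (10 uM) stimulation before 48 h chemical exposure at 0.1% final DMSO; MTT viability in same wells; bidirectional fit against DMSO.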
# [9] = CEETOX_H295R_OHPROG: CeeTox H295R High-throughput Steroidogenesis Assay for OH-Progesterone (OHPROG) (AID 2283435; active means hit-call score of the fitted dose curve at least 0.9, where 1 is the maximum; inactive means score below 0.9); settings: actives raise or lower the signal
# Summary of the method: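 Medium steroid levels read by LC-MS/MS after 48 h chemical treatment (0.1% DMSO) of human adrenal H295R cells that had been forskolin-primed (10 uM, 48 h). Gain or loss fitted against DMSO; MTT cytotoxicity checked per well.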
# Chain of Retinoic acid receptor RXR-alpha (Homo sapiens) (P19793 whole entry, looked up, the tested form may be a part): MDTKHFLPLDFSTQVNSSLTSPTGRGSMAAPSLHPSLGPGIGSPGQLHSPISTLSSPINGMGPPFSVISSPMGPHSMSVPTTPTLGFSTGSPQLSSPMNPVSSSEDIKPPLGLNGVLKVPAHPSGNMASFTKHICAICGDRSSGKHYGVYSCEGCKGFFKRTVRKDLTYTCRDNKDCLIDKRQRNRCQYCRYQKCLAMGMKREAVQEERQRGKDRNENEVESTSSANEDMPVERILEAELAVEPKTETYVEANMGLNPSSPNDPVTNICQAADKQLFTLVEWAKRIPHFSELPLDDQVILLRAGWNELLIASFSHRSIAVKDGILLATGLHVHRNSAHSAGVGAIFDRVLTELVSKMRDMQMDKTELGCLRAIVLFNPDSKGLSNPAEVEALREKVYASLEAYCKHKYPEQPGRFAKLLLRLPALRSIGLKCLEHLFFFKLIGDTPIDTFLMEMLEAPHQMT
# Chain of Bile acid receptor (Homo sapiens) (Q96RI1 whole entry, looked up, the tested form may be a part): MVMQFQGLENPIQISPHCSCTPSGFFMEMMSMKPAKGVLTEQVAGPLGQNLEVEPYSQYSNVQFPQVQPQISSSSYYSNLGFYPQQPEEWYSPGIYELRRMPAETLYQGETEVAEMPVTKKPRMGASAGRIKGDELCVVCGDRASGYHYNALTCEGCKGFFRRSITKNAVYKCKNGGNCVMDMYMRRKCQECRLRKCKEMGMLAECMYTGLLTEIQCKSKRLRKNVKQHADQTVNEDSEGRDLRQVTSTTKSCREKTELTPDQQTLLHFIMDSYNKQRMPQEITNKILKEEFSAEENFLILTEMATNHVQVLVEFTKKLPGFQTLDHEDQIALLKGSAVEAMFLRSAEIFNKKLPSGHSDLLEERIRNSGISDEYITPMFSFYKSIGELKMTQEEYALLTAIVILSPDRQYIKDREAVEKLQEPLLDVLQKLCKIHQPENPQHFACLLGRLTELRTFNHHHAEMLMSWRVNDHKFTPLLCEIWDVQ
# Chain of Peroxisome proliferator-activated receptor gamma (Homo sapiens) (P37231 whole entry, looked up, the tested form may be a part): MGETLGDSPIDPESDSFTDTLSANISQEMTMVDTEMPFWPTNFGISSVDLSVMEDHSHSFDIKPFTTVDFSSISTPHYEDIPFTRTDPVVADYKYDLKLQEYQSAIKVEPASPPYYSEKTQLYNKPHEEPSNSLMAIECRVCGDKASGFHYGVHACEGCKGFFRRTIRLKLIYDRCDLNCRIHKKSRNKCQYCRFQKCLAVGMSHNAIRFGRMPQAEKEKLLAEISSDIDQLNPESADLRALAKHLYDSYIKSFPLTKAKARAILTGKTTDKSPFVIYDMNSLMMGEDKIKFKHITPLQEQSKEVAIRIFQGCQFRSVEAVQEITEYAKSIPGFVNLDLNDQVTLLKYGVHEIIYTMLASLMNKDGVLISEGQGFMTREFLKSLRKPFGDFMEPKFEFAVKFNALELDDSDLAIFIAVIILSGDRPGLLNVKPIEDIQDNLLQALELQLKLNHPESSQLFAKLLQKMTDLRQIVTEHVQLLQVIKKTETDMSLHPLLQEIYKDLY
smiles,measurement,setting,value
CCc1ccccc1O,outcome,[1],inactive
same,outcome,[2],inactive
CCCCCCCCCCCCCCC,outcome,[3],inactive
same,outcome,[4],inactive
O=C(c1ccccc1)c1ccccc1,outcome,[1],inactive
same,outcome,[3],inactive
same,outcome,[4],inactive
Cc1[nH]nc2c1N=C(c1ccccc1Cl)c1cc([N+](=O)[O-])ccc1N2,AC50,[1],1.06 µM (active)
same,AC50,[5],0.279 µM (active)
Cc1cc(C(=C2C=CC(=Nc3ccc(S(=O)(=O)O)cc3)C=C2)c2ccc(Nc3ccc(S(=O)(=O)O)cc3)cc2)cc(S(=O)(=O)O)c1N,outcome,[1],inactive
same,outcome,[5],inactive
same,outcome,[2],inactive
CCCCCCCCCCCC,AC50,[3],39.2 µM (active)
same,outcome,[4],inactive
same,outcome,[2],inactive
CN(C)CCOC(c1ccccc1)c1ccccc1,outcome,[3],inactive
same,AC50,[4],6.73 µM (active)
same,outcome,[4],inactive
CCCCc1oc2ccccc2c1C(=O)c1cc(I)c(OCCN(CC)CC)c(I)c1,AC50,[1],9.16 µM (active)
same,AC50,[5],8.87 µM (active)
same,AC50,[3],8.75 µM (active)
same,outcome,[3],inactive
same,AC50,[4],8.94 µM (active) and 8.82 µM (active)
same,outcome,[2],inactive
CCCCC=O,outcome,[5],inactive
same,outcome,[3],inactive
same,outcome,[4],inactive
C=CC(C)(CCC=C(C)C)OC(C)=O (stereo unspecified),AC50,[1],76 µM (active)
same,outcome,[5],inactive
same,outcome,[3],inactive
same,outcome,[2],inactive
CS(=O)(=O)c1ccc([C@@H](CC2CCCC2)C(=O)Nc2cnccn2)cc1Cl,outcome,[3],inactive
CCCCCCC(C)(C)C(=O)O,outcome,[1],inactive
same,outcome,[5],inactive
same,outcome,[3],inactive
same,outcome,[4],inactive
same,outcome,[2],inactive
O=S(=O)(O)c1ccccc1,outcome,[1],inactive
same,outcome,[5],inactive
same,outcome,[3],inactive
same,outcome,[4],inactive
same,outcome,[2],inactive
O=C1OC2(c3ccccc31)c1cc(I)c(O)c(I)c1Oc1c2cc(I)c(O)c1I,outcome,[3],inactive
O=C(CCCN1CCC(O)(c2ccc(Cl)cc2)CC1)c1ccc(F)cc1,outcome,[1],inactive
same,outcome,[5],inactive
same,outcome,[3],inactive
same,AC50,[4],80.3 µM (active)
same,outcome,[4],inactive
same,outcome,[2],inactive
same,outcome,[6],inactive
NCc1cccc(CN)c1,outcome,[5],inactive
same,outcome,[4],inactive
same,outcome,[2],inactive
CCCCCCc1ccc(N)cc1,AC50,[1],17 µM (active)
same,AC50,[5],6.61 µM (active)
same,outcome,[3],inactive
same,outcome,[4],inactive
same,outcome,[2],inactive
CCCCCC(C)OC(=O)COc1ccc(Cl)c2cccnc12 (stereo unspecified),AC50,[1],44 µM (active)
same,AC50,[5],22.7 µM (active)
same,AC50,[3],15 µM (active)
same,outcome,[4],inactive
same,outcome,[2],inactive
same,AC50,[7],18.7 µM (active)
same,outcome,[8],inactive
same,outcome,[9],inactive
same,outcome,[6],inactive
CC(C)[C@@H]1CC[C@@H](C)C[C@H]1O,outcome,[1],inactive
same,outcome,[4],inactive
same,outcome,[2],inactive
CCCCCCCCCC=CCC1CC(=O)OC1=O (stereo unspecified),outcome,[1],inactive
same,outcome,[5],inactive
same,outcome,[3],inactive
same,outcome,[2],inactive
CCCCc1ccc2ccccc2c1S(=O)(=O)O,outcome,[1],inactive
same,outcome,[2],inactive
OCC(CO)(CBr)CBr,outcome,[5],inactive
same,outcome,[3],inactive
same,outcome,[2],inactive
CN(Cc1cnc2nc(N)nc(N)c2n1)c1ccc(C(=O)N[C@@H](CCC(=O)O)C(=O)O)cc1,outcome,[1],inactive
same,outcome,[5],inactive
same,outcome,[3],inactive
same,outcome,[4],inactive
same,outcome,[2],inactive
CCCCCCCCCCCCOC(=O)c1cc(O)c(O)c(O)c1,outcome,[5],inactive
same,outcome,[2],inactive
Cc1cc(C(C)(C)C)c(O)c(C(C)(C)C)c1,AC50,[1],11.3 µM (active)
same,AC50,[5],11.4 µM (active)
same,AC50,[3],74.6 µM (active)
same,AC50,[4],77.3 µM (active)
same,outcome,[2],inactive
